# According to PubChem BioAssay:
# Active and inactive are the calls of the source.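 Rule for the calls, unless noted: active = fluorescence slope after compound addition differing from the mean of all screened samples at 99.7% confidence, in either direction; inactive = the rest.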
# Assays:
# [1] = inhibitors of TNFa-induced NFkB p65 translocation, primary screen, imaging, HUVEC, MLSMR starter and 10KST1 sets (AID 438;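 active = inhibition above 20% together with a positive visual image hit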;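 note: compound added about 3h40 before a 20 min TNFalpha stimulation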;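 for inhibition: signal is the nuclear over cytoplasmic p65 intensity ratio per well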); conditions: HUVEC TNFa-induced p65 nuclear translocation; cell count: measured here: nuclei count (cytotoxicity indicator), at 2.08 µM; inhibition: at 2 µM, stronger effect = higher value, 0% TNFa-plus-vehicle, 100% no-TNFa wells
# [2] = reduction of polyQ htt aggregates in cells – imaging, exon1htt(103Q)mCFP cells, high-content imaging, primary screen (AID 483;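 active = visual image review flags a hit and inhibition of aggregation exceeds 20%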;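 note: compound exposure lasted 3 days before fixation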;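 for nuclei count: percent of the per-plate median nuclei count of sample wells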); conditions: exon1htt(103Q)mCFP cell line, aggregate imaging, at 2 µM; inhibition of aggregation: stronger effect = higher value; nuclei count: measured here: cell count, toxicity
# [3] = endothelial E-selectin expression blockers – imaging, HUVEC, immunofluorescence, MLSMR starter and 10KST1 sets, primary screen (AID 487;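 active = visually confirmed hit in the image check and inhibition above 20%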;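 for inhibition: signal is fraction of cell area covered by stained E-selectin grains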;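 for nuclei count: 100% = median nuclei count of all wells on the same plate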); conditions: HUVEC TNFalpha-induced E-selectin immunofluorescence imaging, at 2 µM; inhibition: stronger effect = higher value; nuclei count: measured here: cell number, toxicity
# [4] = molecular target: Voltage-gated potassium channel subunit beta-2 (Rattus norvegicus) (UniProt P62483); experiment: inhibitors of rat Kvbeta2 reductase activity – biochemical, NADPH fluorescence, primary screen (AID 622;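 active = fluorescence slope higher than the sample average by over 3 SD, cut at about -0.22 in these data, passing the limit was not always enough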;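 note: slope of raw intensity against log time taken from 70 to 1610 s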); conditions: recombinant KvBeta, 4-cyanobenzaldehyde reduction, at 10 µM, stronger effect = higher value
# Voltage-gated potassium channel subunit beta-2 (Rattus norvegicus), sequence (P62483 whole entry, looked up): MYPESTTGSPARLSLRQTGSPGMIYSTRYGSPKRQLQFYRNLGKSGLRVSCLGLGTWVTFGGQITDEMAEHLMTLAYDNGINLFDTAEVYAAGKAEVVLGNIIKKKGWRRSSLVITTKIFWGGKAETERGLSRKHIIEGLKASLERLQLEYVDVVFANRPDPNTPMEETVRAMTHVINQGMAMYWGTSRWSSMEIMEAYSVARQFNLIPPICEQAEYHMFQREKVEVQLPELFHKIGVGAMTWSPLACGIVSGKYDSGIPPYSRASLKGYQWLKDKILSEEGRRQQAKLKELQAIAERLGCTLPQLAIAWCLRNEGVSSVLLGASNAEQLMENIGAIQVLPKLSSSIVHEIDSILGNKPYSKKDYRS
# [5] = molecular target: Voltage-gated potassium channel subunit beta-2 (Rattus norvegicus) (UniProt P62483); experiment: enhancers of rat Kvbeta2 NADPH turnover – biochemical, NADPH fluorescence, primary screen (AID 623;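 active = NADPH fluorescence slope more negative than the mean of all samples by about 3 SD, 99.7% confidence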;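 note: fluorescence intensity change per second fitted from 20 to 320 s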); conditions: Recombinant KvBeta, NADPH fluorescence decrease slope, 10 min; at 10 µM; stronger effect = lower value
# [6] = molecular target: Alpha-2C adrenergic receptor (Homo sapiens) (UniProt P18825); experiment: compounds altering alpha2C-coupled GIRK flux – cell-based, HEK293 alpha2C/GIRK1/2, thallium flux, primary screen (AID 624); conditions: thallium flux BTC fluorescence, at 10 µM, actives lie on both sides;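 note: slope of fluorescence ratio to pre-addition baseline per second over 15 to 24 s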
# Alpha-2C adrenergic receptor (Homo sapiens), sequence (P18825 whole entry, looked up): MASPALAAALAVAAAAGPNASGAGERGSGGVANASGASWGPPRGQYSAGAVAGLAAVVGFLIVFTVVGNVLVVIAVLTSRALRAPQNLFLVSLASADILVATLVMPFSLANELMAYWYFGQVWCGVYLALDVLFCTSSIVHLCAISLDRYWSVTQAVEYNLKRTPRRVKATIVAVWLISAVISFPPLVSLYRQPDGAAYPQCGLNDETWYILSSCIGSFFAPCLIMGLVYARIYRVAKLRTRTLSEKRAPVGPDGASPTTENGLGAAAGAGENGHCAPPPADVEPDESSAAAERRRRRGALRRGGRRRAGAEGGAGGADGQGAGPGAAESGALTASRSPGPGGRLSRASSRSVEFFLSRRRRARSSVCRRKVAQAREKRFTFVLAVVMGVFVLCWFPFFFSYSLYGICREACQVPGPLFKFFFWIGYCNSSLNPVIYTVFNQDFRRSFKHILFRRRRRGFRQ
# [7] = blockers of RIG-like receptor reporter activation – cell-based, Sendai virus stimulus, luciferase, 10K MLSCN set, TLR/RLR signaling modifier project, primary screen (AID 602276;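 active = inhibition at or above 50% at 10 µM; inactive = inhibition below 50%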;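 note: firefly luciferase from ISG56 promoter only with Renilla not read in this screen; 0% = Sendai virus plus DMSO and 100% = medium plus DMSO without virus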); conditions: HEK293 RL24 IRF3 luciferase reporter, at 10 µM, stronger effect = higher value
# [8] = TLR3 IRF3 reporter activation blockers – cell-based, poly I:C stimulus, luciferase, 10K MLSCN set, primary screen (AID 602277;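 active = inhibition of the reporter signal at or above 50%; inactive = inhibition below 50%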); conditions: HEK293-TLR3 RL24 IRF3 luciferase reporter, at 10 µM, stronger effect = higher value
SMILES,cell count [1],inhibition [1],inhibition of aggregation [2],nuclei count [2] [%],inhibition [3],nuclei count [3] [%],fluorescence slope [4],NADPH fluorescence slope [5],slope [6],inhibition [7],inhibition [8]
O=C(CCN1C(=O)COc2ccccc21)NCCN1CCN(c2cccc(Cl)c2)CC1,597,-3.6% (inactive),0.2% (inactive),88.9,-68.5% (inactive),112,-0.602 (inactive),-2.6e-06 (inactive),0.00502 (inactive),7.8% (inactive),7.33% (inactive)
COc1cc(OC)c(C2N(C)c3ccccc3N2C)cc1OC,403,1.7% (inactive),-0.8% (inactive),111,-64.6% (inactive),105,-0.502 (inactive),-1.1e-05 (inactive),0.00623 (inactive),-3.76% (inactive),26.3% (inactive)
CCc1ccc(NC(=O)CS(=O)CC(=O)NCC2OCCc3ccccc32)cc1 (stereo not drawn),698,-4.5% (inactive),6.4% (inactive),102,-119% (inactive),114,-0.415 (inactive),-3.6e-05 (inactive),0.00515 (inactive),9.39% (inactive),13.4% (inactive)
COCCNC(=O)c1cc(-c2cccs2)on1,793,-4% (inactive),-19.1% (inactive),116,-46.8% (inactive),126,-0.587 (inactive),6.5e-06 (inactive),0.00598 (inactive),-27.2% (inactive),-253% (inactive)
CCOC(=O)c1oc2ccccc2c1NC(=O)COC,602,-1.8% (inactive),15.5% (inactive),92.3,66.5% (inactive),59.1,-0.486 (inactive),-1.7e-05 (inactive),0.00552 (inactive),-14.3% (inactive),4.92% (inactive)
O=C(NCc1ccc2c(c1)OCO2)c1ccccn1,345,-2% (inactive),18.9% (inactive),100,5.4% (inactive),122,-0.375 (inactive),4.1e-05 (inactive),0.00534 (inactive),-23.2% (inactive),-28.1% (inactive)
CCCOc1ccc(N2CC(C(=O)Nc3ccc4c(c3)OCO4)CC2=O)cc1 (stereo not drawn),520,-5% (inactive),14.9% (inactive),81,-12.8% (inactive),81.9,-0.444 (inactive),-2.5e-06 (inactive),0.00561 (inactive),3.94% (inactive),6.03% (inactive)
CCOC(=O)N1CCN(C(=O)c2cccn3c(=O)c4sccc4nc23)CC1,502,1.1% (inactive),-5.5% (inactive),102,-5.7% (inactive),114,-0.0756 (inactive),1.5e-05 (inactive),0.00326 (inactive),-8.79% (inactive),-5.35% (inactive)
Cc1onc(-c2ccccc2Cl)c1C(=O)Nc1cccnc1,286,-2.3% (inactive),1.8% (inactive),106,-78.5% (inactive),148,-0.452 (inactive),2.6e-05 (inactive),0.00566 (inactive),0.844% (inactive),32.2% (inactive)
Cc1nc2ccccc2c2c1C(=O)N(CCC1=CCCCC1)C2=O,410,1.6% (inactive),-3.7% (inactive),74.1,-54.2% (inactive),108,-0.407 (inactive),-4.4e-05 (inactive),0.00396 (inactive),11.5% (inactive),42.1% (inactive)
Cc1c(C#N)c2ccccc2n1CC(=O)N1CCc2ccccc2C1,583,6% (inactive),8.7% (inactive),95.3,11.5% (inactive),114,-0.581 (inactive),-4.4e-05 (inactive),0.00747 (inactive),-9.66% (inactive),21.9% (inactive)
O=C(C1CC1)N1CCc2cc(Br)cc(S(=O)(=O)N3CCOCC3)c21,300,2.2% (inactive),-4.4% (inactive),106,-22.9% (inactive),112,-0.59 (inactive),-3.6e-05 (inactive),0.00736 (inactive),15.4% (inactive),24.8% (inactive)
O=C(Nn1c(C2CC2)nc2ccccc2c1=O)c1ccco1,579,-12.1% (inactive),9.9% (inactive),95.2,-38.3% (inactive),116,-0.48 (inactive),6.6e-05 (inactive),0.00689 (inactive),9.09% (inactive),23.5% (inactive)
C=CCOC(=O)COc1ccc2c(C)c(C)c(=O)oc2c1C,373,-3.6% (inactive),-9.6% (inactive),102,-22.7% (inactive),105,-0.608 (inactive),-5.7e-06 (inactive),0.00552 (inactive),-3.09% (inactive),3.78% (inactive)
CCOC(=O)c1nnc(-c2ccccc2)o1,620,2.2% (inactive),-2.9% (inactive),114,-14.5% (inactive),89.7,-0.592 (inactive),-3.3e-05 (inactive),0.00603 (inactive),17.6% (inactive),-1.89% (inactive)
O=S1(=O)N=C(Nc2nc3c(s2)CCCC3)c2ccccc21,319,-4.2% (inactive),5% (inactive),102,-33.1% (inactive),111,-0.468 (inactive),5.2e-05 (inactive),0.00562 (inactive),-62.5% (inactive),-97.7% (inactive)
Cc1cc(C)n2nc(SCc3cc(=O)n4ccccc4n3)nc2n1,536,-16.3% (inactive),13% (inactive),66.3,-75.8% (inactive),112,-0.29 (inactive),-4.7e-06 (inactive),0.00424 (inactive),5.17% (inactive),14.4% (inactive)
Cc1cc(=O)n2nc(-c3ccccc3)sc2n1,563,-1.1% (inactive),-4.1% (inactive),106,-70.5% (inactive),108,-0.421 (inactive),-9.5e-06 (inactive),0.00585 (inactive),-17.6% (inactive),-64.6% (inactive)
CCOC(=O)CSc1nc2sc(C)c(C)c2c(=O)n1C,259,12.5% (inactive),25.6% (inactive),76.8,8.8% (inactive),113,-0.36 (inactive),1.9e-05 (inactive),0.00254 (inactive),11% (inactive),26% (inactive)
O=C(CSCc1cccs1)N1CCCC1,228,3.9% (inactive),-13.9% (inactive),95,18.9% (inactive),87.8,-0.528 (inactive),-1.2e-05 (inactive),0.00575 (inactive),-30.1% (inactive),-81.3% (inactive)
O=C(COc1ccccc1)NCC(c1cccs1)N1CCOCC1 (stereo not drawn),412,9% (inactive),2% (inactive),101,-82.3% (inactive),112,-0.453 (inactive),0.000103 (inactive),0.00649 (inactive),-14.3% (inactive),-11.6% (inactive)
COc1ccc(C(=O)NCCc2nnc(SCc3nc4ccccc4c(=O)[nH]3)n2C)cc1,357,-6.6% (inactive),-8.1% (inactive),101,-85.5% (inactive),112,-0.501 (inactive),-3.6e-05 (inactive),0.00496 (inactive),18.2% (inactive),18.8% (inactive)
Cn1c(Cl)nc2ccccc21,467,3.8% (inactive),12.8% (inactive),93.2,45.8% (inactive),93.3,-0.514 (inactive),-5.9e-05 (inactive),0.00423 (inactive),19.3% (inactive),51% (active)
O=C(NCCCN1CCOCC1)c1ccc(CS(=O)(=O)c2c(Cl)cccc2Cl)o1,440,0.9% (inactive),-10.5% (inactive),98.2,-46.8% (inactive),103,-0.458 (inactive),2.8e-05 (inactive),0.00463 (inactive),-8.21% (inactive),6.97% (inactive)
Cc1c(NC(=O)C2CCCCN2S(=O)(=O)c2ccc(Cl)cc2)c(=O)n(-c2ccccc2)n1C (stereo not drawn),699,-4.2% (inactive),-14.5% (inactive),112,2% (inactive),109,-0.604 (inactive),1.8e-05 (inactive),0.00694 (inactive),9.42% (inactive),-3.63% (inactive)
CC(C)CN(CC(C)C)C(=O)CS(=O)(=O)Cc1ccccc1,334,-1.2% (inactive),-5.8% (inactive),98.4,-51.3% (inactive),116,-0.492 (inactive),-6.4e-05 (inactive),0.00578 (inactive),6.49% (inactive),16.4% (inactive)
CC1=C(C(=O)N2CCCCC2)C(c2cccs2)C2=C(CCCC2=O)N1 (stereo not drawn),332,-3.9% (inactive),8.9% (inactive),95.9,-31.6% (inactive),92.4,-0.29 (inactive),-3.5e-05 (inactive),0.0061 (inactive),7.2% (inactive),6.53% (inactive)
COc1ccc(C2=NOC(C(=O)Nc3cc(Br)ccc3O)C2)cc1OC (stereo not drawn),672,-12.2% (inactive),-2.8% (inactive),102,-73.1% (inactive),106,-0.459 (inactive),-3.2e-05 (inactive),0.00665 (inactive),9.82% (inactive),34.8% (inactive)
